CHT allo act: human CHT allosteric activation; Q9GZV3; CHT-expressing cells, membrane potential dye, choline EC20; active compounds read high; LV-AA mutant CHT in HEK293 cells; B-score at 10 µM; 0.49% of 310,000 active; AID 488977;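 active means initial fluorescence not abnormally high and integrated response B-score, plate-corrected, over 3 SD above library mean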
TMEM16A inh: blocks the mouse calcium-activated chloride channel TMEM16A; HEK293 TMEM16A/YFP iodide influx fluorescence, ionomycin; 1.2% of 310,000 active; AID 588511; normalized B-score (activity score, 25-100; higher = stronger inhibition) at 10 µM; Q8BHY3;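 active means ratio plate-corrected score three or more library SD toward inhibition, starting fluorescence score within five deviations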;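 further: score derived from kinetic fluorescence span divided by baseline fluorescence per well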
Target sequence (Q8BHY3 whole entry, looked up): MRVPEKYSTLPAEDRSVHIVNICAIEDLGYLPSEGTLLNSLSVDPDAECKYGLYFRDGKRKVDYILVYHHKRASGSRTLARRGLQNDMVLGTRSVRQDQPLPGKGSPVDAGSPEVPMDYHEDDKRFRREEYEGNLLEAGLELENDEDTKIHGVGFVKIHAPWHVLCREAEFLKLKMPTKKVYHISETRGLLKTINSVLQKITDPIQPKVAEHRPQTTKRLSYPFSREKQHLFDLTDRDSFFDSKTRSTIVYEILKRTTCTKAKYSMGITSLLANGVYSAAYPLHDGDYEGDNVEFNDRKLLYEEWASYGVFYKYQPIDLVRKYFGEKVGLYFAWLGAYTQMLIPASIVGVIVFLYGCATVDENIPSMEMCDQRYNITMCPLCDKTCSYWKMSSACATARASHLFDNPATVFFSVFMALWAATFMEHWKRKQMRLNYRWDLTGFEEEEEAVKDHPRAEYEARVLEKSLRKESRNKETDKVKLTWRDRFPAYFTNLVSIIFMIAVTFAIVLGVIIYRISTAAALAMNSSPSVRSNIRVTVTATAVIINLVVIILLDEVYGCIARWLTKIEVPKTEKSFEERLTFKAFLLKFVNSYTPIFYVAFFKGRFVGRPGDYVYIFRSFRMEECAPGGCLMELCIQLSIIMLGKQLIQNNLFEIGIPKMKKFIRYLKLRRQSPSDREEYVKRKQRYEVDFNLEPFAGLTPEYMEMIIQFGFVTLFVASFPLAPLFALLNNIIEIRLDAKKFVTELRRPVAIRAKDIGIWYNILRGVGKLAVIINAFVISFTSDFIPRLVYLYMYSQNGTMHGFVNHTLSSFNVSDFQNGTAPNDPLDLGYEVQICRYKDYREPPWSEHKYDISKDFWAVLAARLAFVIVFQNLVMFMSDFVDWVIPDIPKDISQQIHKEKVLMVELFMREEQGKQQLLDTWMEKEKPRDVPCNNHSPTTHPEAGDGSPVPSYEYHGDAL
CHT block: human CHT choline transport inhibition; Q9GZV3; CHT-expressing cells, membrane potential dye, choline response; active compounds read low; B-score at 10 µM; 0.86% of 310,000 active;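 active means B-score over 3 SD under the library average, and starting fluorescence ratio not unusually high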;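 further: choline stimulus applied at its EC90 after an EC20 pre-addition; B-score computed on integrated fluorescence ratio after choline addition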
ANO1 activ: activators or potentiators of mouse TMEM16A chloride channel; HEK293 TMEM16A/YFP-H148Q/I152L, iodide quench fluorescence; active compounds read low; B-score at 10 µM; 0.3% of 340,000 active; AID 623877;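 active means fluorescence-ratio B-score plate-corrected deviation score at least 3 library SD below zero, with starting fluorescence score within 5 deviations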;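 further: channel opened by trigger with iodide after compound preincubation; score built on the fluorescence ratio of max minus min over baseline; more negative score means more quench and so TMEM16A activation or potentiation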
The depositor's hits bear a star; i = inactive; . = no result given. Compounds with a hit are over-represented: about 2.4% of the library has one in this group of screens.

SMILES | CHT allo act | TMEM16A inh | CHT block | ANO1 activ
Cc1cc(O)cc2c1C(=O)/C(=C/c1ccco1)O2 | i | i | i | i
COC(=O)c1cc(C(=O)OC)cc(N2C(=O)CC(Sc3nc(C)cc(C)n3)C2=O)c1 (stereo not given) | i | i | i | -18*
CN(C)S(=O)(=O)c1cccc(NC(=O)c2ccc(COc3ccccc3)cc2)c1 | i | 25* | i | i
C[C@H](NC(=O)c1[nH]cnc1C(=O)Nc1ccc(CNC(=O)OC(C)(C)C)cc1)C(=O)OCc1ccccc1 | i | 100* | i | i
CCCOC(=O)c1ccc(NC(=O)/C=C/c2cccs2)cc1 | i | 25* | i | i
CCCc1ccc(OCc2ccc(C(=O)O)o2)c(OC)c1 | i | i | i | i
COc1ccccc1C1CCN(c2cc(O)ccc2[N+](=O)[O-])CC1 | i | 100* | i | i
COc1cc(/C=N/Nc2nc(C)nc3c2cnn3-c2ccccc2)ccc1O | . | . | . | i
CCOC(=O)C1CCN(C(=O)COc2ccc(Br)cc2Br)CC1 | i | i | i | i
CCCC(c1nnnn1Cc1cccs1)N1CCN(C2CCCC2)CC1 (stereo not given) | 6.3* | i | i | i
O=C(Nc1cc(C(F)(F)F)cc(C(F)(F)F)c1)Nc1cnn(-c2ccc([N+](=O)[O-])cc2)c1C(F)(F)F | i | 100* | i | i
CC(C)(C)c1ccc(C(=O)CC(=O)c2cc(Cl)ccc2O)cc1 | i | 25* | i | i
COc1ccc(NC(=O)c2ccccc2SC)c(OC)c1 | i | i | i | -5.8*
COc1ccc2[nH]c3c(=O)n(/N=C/[C@H]4C(C)C=C(C)CC4C)c(=O)[nH]c3c2c1 (stereo not given in full) | i | i | i | -16*
Cc1csc2c(N3CCN(C(=O)Nc4ccccc4)CC3)ncnc12 | i | 25* | i | i
O=C(NC1CCN(Cc2ccccc2)CC1)c1cccc(S(=O)(=O)Nc2cc(C(F)(F)F)ccc2Cl)c1 | i | 25* | i | i
O=C(NC1CC1)c1cccc(NC(=O)c2cn3ccccc3n2)c1 | . | . | . | i
COc1ccc(S(=O)(=O)C(C#N)c2nc3ccccc3nc2N2CCCCC2)cc1 (stereo not given) | i | 100* | i | i
Fc1ccc(C(CCCn2nnc(-c3cccnc3)n2)c2ccc(F)cc2)cc1 | i | 100* | i | i
Cc1c(C)c2c(OCC(=O)N3CCC(C(N)=O)CC3)cc3c(c2oc1=O)CCC(C)(C)O3 | i | i | i | i
CCOC(=O)c1cnc2ccc(OCC)cc2c1NCc1ccccc1 | i | 100* | i | i
COc1ccc(CNCCc2ccc(Cl)cc2)cc1OCc1ccccc1 | i | 100* | i | i
CCOC(=O)c1c(C)nc(C)c(C(=O)OCC)c1-c1ccc(Br)cc1 | i | i | i | i
CCCC1=NCCn2cccc21 | i | i | i | i
COc1ccc(N=c2sc3ccccc3n2C)cc1 | i | i | i | i
SMILES | CHT allo act | TMEM16A inh | CHT block | ANO1 activ
O=C(NCCCN1CCCC1)c1ccc(CS(=O)(=O)c2c(Cl)cccc2Cl)o1 | i | i | i | i
O=C1CCC(C(=O)N2CCCC(Nc3ccc(F)cc3)C2)=NN1 (stereo not given) | i | i | i | i
CN(C(=O)COC(=O)CSc1ccc(C(N)=O)cc1[N+](=O)[O-])C1CCS(=O)(=O)C1 (stereo not given) | i | i | i | i
CN1CCN(c2nc(-c3ccc(Cl)c(Cl)c3)nc3ccccc23)CC1 | i | i | i | i
COc1ccc(/C=C/C(=O)NC(=S)NN2CCCCC2c2cccnc2)cc1OC (stereo not given) | i | i | i | -4.6*
CC(C)Oc1ccc(Cn2c(=O)sc3ccccc32)cc1 | i | 25* | i | i
CCCCOc1ccc(N2C(=O)CC(NCCc3ccc(S(N)(=O)=O)cc3)C2=O)cc1 (stereo not given) | i | i | i | i
O=C1[C@@H]2C(c3ccccc3Cl)=NO[C@@H]2C(=O)N1Cc1ccccc1 | i | i | i | i
CC1(c2ccc(OC(F)F)cc2)NC(=O)N(CC(=O)Nc2ccccc2)C1=O (stereo not given) | i | i | i | -10*
CSc1nsc(SC)c1NC(=O)OCC1CCCO1 (stereo not given) | i | i | i | i
c1ccc(CCNc2cnccn2)cc1 | i | i | i | -4.7*
CCc1nc(SCc2nc3ccccc3[nH]2)c2oc3ccccc3c2n1 | i | 25* | i | i
CCN(C(=O)c1ccc2c(c1)OCO2)C12CC3CC(CC(C3)C1)C2 | . | . | . | i
Cc1ccc(NC(=O)COC(=O)CCc2c(C)nc3nc(N)nn3c2C)cc1C | . | . | . | -23*
Cc1cc(C)cc(NC(=S)N(Cc2ccc(Br)cc2)Cc2ccc(C(=O)O)cc2)c1 | i | 25* | i | i
CC(C)(C)c1ccc(OCCC(=O)OCC(=O)NCc2ccccc2)cc1 | i | i | i | i
CC(NC(=O)c1cc2c(=O)n(C)c3ccccc3c2n1C)c1ccc2c(c1)OCCO2 (stereo not given) | i | i | i | i
CC1=CC2=NC(=O)/C(=C\c3cc(C)n(-c4ccccc4)c3C)C(=N)N2O1 | i | i | i | -4.9*
S=C(NCc1ccco1)N1CCN(c2nc(-c3ccccc3)cs2)CC1 | i | i | i | i
CC(C)c1ccc(O)c(NC(=O)c2ncn[nH]2)c1 | i | i | i | i
CC(C)(C)c1ccc(C(=O)NNC(=O)c2ccncc2)cc1 | i | i | i | i
CN1/C(=C\C(=O)COC(=O)CNC(=O)c2ccccc2F)C(C)(C)c2ccccc21 | i | i | i | i
Cc1ccc(C)c(NC(=O)CN(C)C(=O)Cn2c(=O)oc3ccccc32)c1 | i | i | i | i
CCOC(=O)c1ccc(NC(=O)c2cccc(S(=O)(=O)N3CCOCC3)c2)cc1 | i | 100* | i | i
COc1cccc(N2CCN(C(=O)c3ccc(CS(=O)Cc4ccc(C)cc4)o3)CC2)c1 (stereo not given) | i | i | i | i
O=C(Nc1cccc(NC(=O)c2cccnc2)c1)c1cccnc1 | i | i | i | i
NS(=O)(=O)c1cccc(NC(=O)CSc2nc3ccccc3c(=O)n2Cc2ccco2)c1 | . | . | . | i
O=c1[nH]ncn2cccc12 | i | 100* | i | i
COc1ccc(-c2csc(N(CCCN(C)C)C(=O)c3ccccc3Cl)n2)cc1 | i | i | -8.8* | i
